# Results from PubChem BioAssay (NCI).
# Where “and” joins values, the source holds several entries; their conditions need not be identical. Identical values can stand only once. The panel holds about 83,000 compounds, 20% with a hit somewhere; the sample as a whole holds those more often.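 48-hour exposure, single concentration, 96-well plates; percent growth endpoint where 0 means no net growth. Active: below 10.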 Calls of active or inactive are those of the source.
# Legend:
# Assay in all cases: NCI-60 one-dose screen, 48 h (100 = growth as untreated, 0 = no growth, -100 = all killed)
# [1] = tested on: SK-MEL-2 melanoma; details: 10 µM unless noted
# [2] = tested on: EKVX NSCLC
# [3] = tested on: SN12C renal
# [4] = tested on: UO-31 renal
# [5] = tested on: TK-10 renal
# [6] = tested on: ACHN renal; details: 10 µM unless noted
# [7] = tested on: CAKI-1 renal
# [8] = tested on: A498 renal
# [9] = tested on: CCRF-CEM leukemia; details: 10 µM unless noted
# [10] = tested on: MOLT-4 leukemia
compound,measurement,setting,value
CCOC(=O)c1ccncc1,growth,[1],106% (inactive)
same,growth,[2]; 10 µM unless noted,104% (inactive)
same,growth,[3]; 10 µM unless noted,98.9% (inactive)
same,growth,[4]; 10 µM unless noted,90.2% (inactive)
same,growth,[5]; 10 µM unless noted,99.4% (inactive)
same,growth,[6],119% (inactive)
same,growth,[7]; 10 µM unless noted,104% (inactive)
same,growth,[8]; 10 µM unless noted,86.8% (inactive)
same,growth,[9],108% (inactive)
same,growth,[10]; 10 µM unless noted,104% (inactive)
COC1C(OC(N)=O)C(O)C(Oc2ccc3c(O)c(NC(=O)c4ccc(O)c(CC=C(C)C)c4)c(=O)oc3c2C)OC1(C)C (stereo not given),growth,[1],105% (inactive) and 111% (inactive)
same,growth,[2]; 10 µM unless noted,109% (inactive)
same,growth,[3]; 10 µM unless noted,106% (inactive) and 97.3% (inactive)
same,growth,[4]; 10 µM unless noted,107% (inactive) and 96.9% (inactive)
same,growth,[5]; 10 µM unless noted,115% (inactive) and 108% (inactive)
same,growth,[6],23.8% (inactive) and 101% (inactive)
same,growth,[7]; 10 µM unless noted,85.9% (inactive) and 101% (inactive)
same,growth,[8]; 10 µM unless noted,106% (inactive) and 70.8% (inactive)
same,growth,[9],90% (inactive) and 59.2% (inactive)
same,growth,[10]; 10 µM unless noted,75.4% (inactive) and 93.5% (inactive)
C/C=C(/C(=O)NC(N)=O)C(C)C,growth,[1],109% (inactive)
same,growth,[2]; 10 µM unless noted,112% (inactive)
same,growth,[3]; 10 µM unless noted,102% (inactive)
same,growth,[4]; 10 µM unless noted,100% (inactive)
same,growth,[5]; 10 µM unless noted,117% (inactive)
same,growth,[6],110% (inactive)
same,growth,[7]; 10 µM unless noted,104% (inactive)
same,growth,[8]; 10 µM unless noted,102% (inactive)
same,growth,[9],111% (inactive)
same,growth,[10]; 10 µM unless noted,92.3% (inactive)
Nc1ccc2ccc(NS(=O)(=O)N3CCCCC3)cc2c1,growth,[1],85.4% (inactive)
same,growth,[2]; 10 µM unless noted,61.7% (inactive)
same,growth,[3]; 10 µM unless noted,43.2% (inactive)
same,growth,[4]; 10 µM unless noted,64.8% (inactive)
same,growth,[5]; 10 µM unless noted,47.1% (inactive)
same,growth,[6],56.7% (inactive)
same,growth,[7]; 10 µM unless noted,43.4% (inactive)
same,growth,[8]; 10 µM unless noted,29.3% (inactive)
same,growth,[9],18.3% (inactive)
same,growth,[10]; 10 µM unless noted,18% (inactive)
S=c1nc[nH]c2nc[nH]c12,growth,[1],54.6% [50 µM] (inactive)
same,growth,[2]; 10 µM,89.9% (inactive)
same,growth,[2]; 50 µM,73.9% (inactive)
same,growth,[3]; 10 µM,69.5% (inactive)
same,growth,[3]; 50 µM,31.5% (inactive)
same,growth,[4]; 10 µM,34% (inactive)
same,growth,[4]; 50 µM,36.2% (inactive)
same,growth,[5]; 10 µM,33.1% (inactive)
same,growth,[5]; 750 µM,15.9% (inactive) and -6.1% (active)
same,growth,[7]; 10 µM,7.07% (active)
same,growth,[7]; 50 µM,21% (inactive)
same,growth,[8]; 10 µM,71.1% (inactive)
same,growth,[8]; 50 µM,47.5% (inactive)
same,growth,[10]; 10 µM,10.6% (inactive)
same,growth,[10]; 50 µM,13.3% (inactive)
C=CCN1C(=O)c2ccccc2C1=O,growth,[1],101% (inactive)
same,growth,[2]; 10 µM unless noted,104% (inactive)
same,growth,[3]; 10 µM unless noted,87.4% (inactive)
same,growth,[4]; 10 µM unless noted,78.3% (inactive)
same,growth,[5]; 10 µM unless noted,98.3% (inactive)
same,growth,[6],102% (inactive)
same,growth,[7]; 10 µM unless noted,93.2% (inactive)
same,growth,[8]; 10 µM unless noted,92% (inactive)
same,growth,[9],93.3% (inactive)
same,growth,[10]; 10 µM unless noted,102% (inactive)
C/C=C/C(=O)OCCCCCCCCCCCC,growth,[1],94.3% (inactive)
same,growth,[2]; 10 µM unless noted,111% (inactive)
same,growth,[3]; 10 µM unless noted,81.6% (inactive)
same,growth,[4]; 10 µM unless noted,109% (inactive)
same,growth,[5]; 10 µM unless noted,92.8% (inactive)
same,growth,[6],103% (inactive)
same,growth,[7]; 10 µM unless noted,101% (inactive)
same,growth,[8]; 10 µM unless noted,103% (inactive)
same,growth,[9],117% (inactive)
same,growth,[10]; 10 µM unless noted,83.1% (inactive)
Clc1ccc(/C=C/c2ccc3ccccc3n2)cc1,growth,[1],10.7% (inactive) and 89.2% (inactive)
same,growth,[2]; 10 µM unless noted,57.6% (inactive) and 58.7% (inactive) and 66.2% (inactive)
same,growth,[3]; 10 µM unless noted,43.8% (inactive) and 97.7% (inactive) and 85.7% (inactive)
same,growth,[4]; 10 µM unless noted,69.7% (inactive) and 68.4% (inactive) and 58.1% (inactive)
same,growth,[5]; 10 µM unless noted,15.3% (inactive) and 132% (inactive) and 86.7% (inactive)
same,growth,[6],55.8% (inactive) and 93.3% (inactive) and 83% (inactive)
same,growth,[7]; 10 µM unless noted,47.7% (inactive) and 68% (inactive) and 84.7% (inactive)
same,growth,[8]; 10 µM unless noted,61% (inactive) and 135% (inactive) and 114% (inactive)
same,growth,[9],8.05% (active) and 97.1% (inactive) and 89.3% (inactive)
same,growth,[10]; 10 µM unless noted,30.9% (inactive) and 41.9% (inactive) and 76% (inactive)
O=C(NC(=O)c1ccc(F)c(Cl)c1)NC1CC1,growth,[1],107% (inactive)
same,growth,[2]; 10 µM unless noted,89.6% (inactive)
same,growth,[3]; 10 µM unless noted,102% (inactive) and 87.9% (inactive)
same,growth,[4]; 10 µM unless noted,96.8% (inactive)
same,growth,[5]; 10 µM unless noted,94.3% (inactive) and 96.1% (inactive)
same,growth,[6],106% (inactive) and 108% (inactive)
same,growth,[7]; 10 µM unless noted,104% (inactive) and 87.1% (inactive)
same,growth,[8]; 10 µM unless noted,95.8% (inactive) and 96% (inactive)
same,growth,[9],97.2% (inactive) and 101% (inactive)
same,growth,[10]; 10 µM unless noted,94.2% (inactive) and 75.6% (inactive)
COC(=O)c1nc(=S)[nH]c(C(=O)OC)c1C(=O)c1ccc(OC)cc1,growth,[1],104% (inactive)
same,growth,[2]; 10 µM unless noted,107% (inactive)
same,growth,[3]; 10 µM unless noted,98.5% (inactive)
same,growth,[4]; 10 µM unless noted,86.8% (inactive)
same,growth,[5]; 10 µM unless noted,110% (inactive)
same,growth,[6],105% (inactive)
same,growth,[7]; 10 µM unless noted,94.5% (inactive)
same,growth,[8]; 10 µM unless noted,116% (inactive)
same,growth,[9],101% (inactive)
same,growth,[10]; 10 µM unless noted,107% (inactive)
